Sampled rows, rich in hits. Any-hit rate of the full collection: about 2.1%.
D2 PAM-1: Beta-Arrestin HTS for Positive Allosteric Modulators of the Human D2 Dopamine Receptor: Potentiators | D(2) dopamine receptor (Homo sapiens), P14416 | DiscoveRx D2 beta-arrestin cells, luminescence, 90 min; 100% = 57 uM dopamine signal | potentiation, % (test concentration not listed) | hit rate 0.23% among 360,000; in the data active = potentiation above about 50%; inconclusive = mostly about 30% to 49%
Target sequence (P14416 whole entry, looked up): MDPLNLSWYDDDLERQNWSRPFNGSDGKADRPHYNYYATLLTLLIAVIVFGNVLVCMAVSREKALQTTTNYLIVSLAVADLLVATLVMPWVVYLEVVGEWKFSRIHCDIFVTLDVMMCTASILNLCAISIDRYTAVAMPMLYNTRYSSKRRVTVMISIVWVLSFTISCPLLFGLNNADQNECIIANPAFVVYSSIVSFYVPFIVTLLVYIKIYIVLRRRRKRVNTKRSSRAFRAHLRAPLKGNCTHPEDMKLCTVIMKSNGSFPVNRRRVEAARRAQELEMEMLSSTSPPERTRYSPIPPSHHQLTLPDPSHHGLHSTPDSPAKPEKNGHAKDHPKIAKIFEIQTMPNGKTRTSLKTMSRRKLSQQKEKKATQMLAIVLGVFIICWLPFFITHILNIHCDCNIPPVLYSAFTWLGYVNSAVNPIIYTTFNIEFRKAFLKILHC
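D2 cells co-treated with compound plus 50 nM dopamine (EC20) for 90 min at 37 deg C to detect potentiation. Beta-arrestin recruitment was read as enzyme-fragment luminescence after 1 h at ambient temperature. Full response was set by 57 uM dopamine.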
D2 antagonist: HTS Assay for Allosteric Antagonists of the Human D2 Dopamine Receptor: Primary Screen for Antagonists | D(2) dopamine receptor (Homo sapiens), P14416 | HEK293 TREx D2 cells, calcium flux, dopamine EC80 | inhibition, % at 10 µM | hit rate 2% among 340,000 | AID 485344, 2010; in the data active = inhibition above about 30%; inactive = below that, where a call was filed; also: 0% is about no effect
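Read-out: kinetic calcium fluorescence (1 cycle/s) in inducible HEK293 T-REx D2 cells after an EC80 dopamine addition that followed 180 s compound preincubation. Loss of the dopamine response indicates antagonism.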
D2 PAM-2: HTS Assay for Positive Allosteric Modulators of the Human D2 Dopamine Receptor: Primary Screen for Potentiators; D(2) dopamine receptor (Homo sapiens), P14416; HEK293 T-REx D2, calcium flux, EC20 dopamine potentiation; potentiation, % at 10 µM; hit rate 0.34% among 340,000; AID 485347, 2010;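 active = potentiation over 3 SD above the plate norm, cut at about 30% in these data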; also: 0% is about no effect
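Calcium flux readout, no-wash dye, 1 read/s. Inducible HEK293 Trex D2 line, overnight 30 C. Compound alone 180 s (agonist flags), then EC20 dopamine, another 180 s to score potentiation.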
LDHA inh: qHTS assay for inhibitors of human lactate dehydrogenase | L-lactate dehydrogenase A chain (Homo sapiens), P00338 | purified LDHA, NADH/diaphorase-resazurin fluorescence; hits give low values | activity change, % (values are at about 110 or 230 µM) | hit rate 0.15% among 480,000; in the data active = activity change below about -30%; inconclusive = mostly about -25% to -30%;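 also: plate controls were DMSO wells for no effect and wells without enzyme for full effect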
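Enzyme activity of human lactate dehydrogenase 5 (2 nM; 0.06 mM NADH, 0.2 mM pyruvate, 5 min, RT) is measured via a resazurin/diaphorase fluorescence readout of residual NADH.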
D2 ag-1: Beta-Arrestin HTS for Positive Allosteric Modulators of the Human D2 Dopamine Receptor: Agonists; DiscoveRx PathHunter D2 beta-arrestin, luminescence, 90 min; 100% = 57 uM dopamine signal; activation, % (test concentration not listed); hit rate 0.084% among 360,000; in the data active = activation above about 40%; inconclusive = between about 15% and that limit
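DiscoveRx PathHunter D2 beta-arrestin cells (2,100/well) attached overnight, then compound-stimulated 90 min at 37 C in HBSS/10 mM HEPES/0.1% Tween-20 buffer; beta-galactosidase complementation read by luminescence after 1 h at ambient temperature. Dopamine 57 uM final (EC100) as control.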
D2 ag-2: HTS Assay for Allosteric Agonists of the Human D2 Dopamine Receptor: Primary Screen for Agonists. activation, % at 2 µM. AID 485358, 2010. HEK293 T-REx D2 cells, calcium flux agonist mode. hit rate 0.53% among 340,000;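 active = activation over 3 SD above normal in the single-dose calcium agonist read, cut at about 30% in these data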; also: 0% is about no effect
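Calcium-flux readout, 1 cycle/sec over 180 s following compound pin transfer, in inducible HEK293 Trex D2 cells (force-coupled); dopamine controls included. Positive calcium responses during this window marked compounds as potential agonists.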
The depositor's hits bear a star; u = inconclusive; x = no result shown; ! = repeats disagree.

SMILES	D2 PAM-1	D2 antagonist	D2 PAM-2	LDHA inh	D2 ag-1	D2 ag-2
COc1ccc(-n2cnc3c2NC(=O)CC3c2cccnc2)cc1 (stereo not given)	x	x	x	97	x	x
Cc1ccc(NC(=O)c2ncn(CCCN3CCN(c4ccccn4)CC3)n2)cc1C	-12	x	x	3	0	x
Cc1[nH]c2ccccc2c1N=Nc1cc(C(=O)O)cc(C(=O)O)c1	-7	-6	-5	-34*	-6	0
CC1CCC(=NNC(=O)Cc2ccccc2)CC1 (stereo not given)	9	43*	-10	-2	1	0
CCN(CC)S(=O)(=O)c1cc(NC(=O)C2CCN(c3ncnc4sc(C)c(C)c34)CC2)ccc1Cl	-25	36*	-16	1	-1	-1
Cc1cccc(/C=C(/C(=O)O)c2cccs2)c1	x	x	x	3	x	x
COc1n[nH]c(C(=O)Nc2cc(Cl)ccc2Cl)c1[N+](=O)[O-]	-3	32*	7	-8	-7	0
O/N=C1\CCCCc2ccccc21	-5	33*	-2	-11	0	-1
Cc1nnnn1CC(=O)Nc1ccccc1[N+](=O)[O-]	2	36*	-3	-5	2	-1
CC1CCN(CCOc2ccc(Cl)c(Cl)c2)CC1	-14	84*	-26	-20	-4	6
CC1CCCC(NC(=O)COC(=O)c2cccc(NS(=O)(=O)/C=C/c3ccccc3)c2)C1C (stereo not given)	25	50*	17	-1	2	-1
Nc1ccc2c(c1)C(=O)OC2	x	x	x	4	x	x
CCCN1CCC(NC(=O)Nc2cc(Cl)ccc2OC)CC1	4	85*	-39	-7	-19	1
CC(C)(C)OC(=O)NC1CC2CCCC(C1)N2Cc1ccccc1 (stereo not given)	-43	60*	-33	-1	-4	1
Cc1ccn2c(Nc3ccc4c(c3)OCO4)c(-c3ccc(C)o3)nc2c1	x	x	-5	3	x	0
Cc1nc(Cl)sc1C(=O)Nc1cccc(Cl)c1C	-13	-5	17	-5	0	-1
Cc1ccc2c(c1)NC(=O)C(CC(=O)NCCCN1CCCCC1)O2 (stereo not given)	-6	9	-11	-10	-2	0
CC1=C/C(=N\NC(=S)Nc2ccccc2F)CC1	x	x	x	-3	x	x
NC(=O)C1C(c2ccccc2)=C1c1ccccc1	-7	38*	-3	-2	-2	0
c1ccc(CN2CCC(Nc3nc(-c4cccnc4)nc4ccccc34)CC2)cc1	-47	49*	-22	2	-5	0
c1ccc(C2=Nn3c(nnc3-c3cccs3)SC2)cc1	-11	-4	-4	-7	0	-1
O=C1Cc2cc(C(=O)NCCc3ccc4c(c3)OCO4)ccc2N1	x	x	x	2	x	x
CCc1ccc(C(C(=O)NC2CCCCC2)N(C(=O)c2cnccn2)c2cccs2)cc1 (stereo not given)	x	x	x	-5	x	x
Cc1ccc(NC(=O)C2=CCN(Cc3ccccc3F)CC2)cc1	x	x	x	3	x	x
COc1ccc(S(=O)(=O)NCc2cccnc2)cc1Br	60*	-5	4	-1	11	1
SMILES	D2 PAM-1	D2 antagonist	D2 PAM-2	LDHA inh	D2 ag-1	D2 ag-2
CN1CCN(c2ccc3cc(S(=O)(=O)N4CCCC4)ccc3n2)CC1	x	x	x	12	x	x
Cc1c(C(Nc2ccccn2)c2ccccc2)c(=O)n(-c2ccccc2)n1C (stereo not given)	0	2	36*	-8	4	0
CN1CCc2c(c3ccccc3n2Cc2ccccc2)C1	-28	33*	-21	-9	-2	0
CCCC(c1nnnn1CS(=O)(=O)c1ccc(C)cc1)N1CCN(c2ccc(F)cc2)CC1 (stereo not given)	-12	59*	x	-11	-3	1
O=C(O)c1cc2c(cc1NC(=O)C1CCCC1)OCCO2	-8	33*	-15	-1	-6	1
O=S(=O)(c1ccccc1)N1CCC(N2CCN(c3ccccc3)CC2)CC1	x	71*	-24	x	x	74*
Cc1nn(C)c(C)c1S(=O)(=O)N1CCC(C(=O)NCCC2=CCCCC2)CC1	-9	30*	-7	-2	-2	-1
Cc1cccc(NC(=O)NCc2nc(-c3ccccc3)oc2C)c1C	x	x	x	-2	x	x
COc1ccc(NC(C)=O)cc1NC(=O)c1cc(-c2ccco2)nc2ccccc12	x	x	x	-2	x	x
O=C(CC1SC(N2CCCC2)=NC1=O)Nc1ccc(C(=O)NCc2ccccc2F)cc1 (stereo not given)	-1	x	x	3	2	x
O=C(N/N=C/c1cccnc1)c1cc(-c2ccccc2Cl)nc2ccccc12	-1	3	8	-3	1	1
CN(c1ccccc1)S(=O)(=O)c1cccc(NC(=O)CN2CCc3ccccc3C2)c1	16	33*	-13	1	u	28
COc1ccc(N2C(=O)CSC23CCCCC3)cc1	-2	33*	11	1	-1	0
CCOc1ccc(N2C(N)=NC(N)=NC2(C)C)cc1	-2	-7	8	-6	-1	0
Cc1c(Cl)cccc1Nc1nc(N)c(C(=O)c2ccccc2F)s1	x	x	x	0	x	x
CCCCCn1nc(C(=O)N(CC)Cc2nc3ccccc3c(=O)[nH]2)c2ccccc2c1=O	x	x	x	-4	x	x
CCOC(=O)Cn1c(=O)c2c(nc(N3CCOCC3)n2C)n(C)c1=O	-3	39*	1	-13	0	0
COc1cc(/C=C2/SC(=S)NC2=O)ccc1OS(=O)(=O)c1ccc(C)cc1	-17	-3	1	-34*	-4	5
Cc1ccc(Nc2nnc(-c3ccc(C)c(S(=O)(=O)NC(C)(C)CO)c3)c3ccccc23)c(C)c1	x	x	x	1	x	x
COc1ccc(N2CCN(c3nc(Nc4ccc(F)cc4)nc(OC)n3)CC2)cc1	x	-22	33*	x	x	-1
COC(=O)c1sc(S(=O)(=O)Nc2ccc(C)cc2)c(C(=O)OC)c1C	1	4	32*	-4	-4	5
CSc1ccc(/C=N\NC(=O)CNc2ccc(C)cc2)cc1	12	6	2	-11	1	0
Cc1ccc2c(CN(C)CCOc3ccc(F)cc3)cc(=O)oc2c1	x	x	x	-33*	x	x

Bioassay records as filed in PubChem BioAssay.
